Reference: the supplement of paper PMC10849652
Targets with a hit are over-represented here; the source holds about 8,800 in all. About 0.5% of all pairs of compound and target were hits. Unmarked numbers belong to inactive results.

Compound: c1ccc([C@@H]2C[C@H]2NC2CCNCC2)cc1
Experiment: log2 fold change, soluble protein after heating vs DMSO (PISA); higher = thermal stabilisation; K562 lysate, 10 uM; active = over 0.2 and 3.5 SD of the protein, either way, in both replicates (recomputed)
Procedure, shortened: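 Quantification was by TMTpro 16plex LC-MS/MS with equalised channel sums, applied to the supernatant after 21,000xg for 90 min. Samples were crude K562 extract at 1 mg/mL protein in PBS pH 7.4 with 1 mM MgCl2, treated with 10 μM compound for 30 min, heated for 3 min across 48°C-58°C, pooled and brought to 0.5% NP-40 at 4°C. Values are log-two fold changes in thermal stability relative to solvent controls, from duplicates.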

Sequence of UniProt Q13885 (Q13885 whole entry, looked up): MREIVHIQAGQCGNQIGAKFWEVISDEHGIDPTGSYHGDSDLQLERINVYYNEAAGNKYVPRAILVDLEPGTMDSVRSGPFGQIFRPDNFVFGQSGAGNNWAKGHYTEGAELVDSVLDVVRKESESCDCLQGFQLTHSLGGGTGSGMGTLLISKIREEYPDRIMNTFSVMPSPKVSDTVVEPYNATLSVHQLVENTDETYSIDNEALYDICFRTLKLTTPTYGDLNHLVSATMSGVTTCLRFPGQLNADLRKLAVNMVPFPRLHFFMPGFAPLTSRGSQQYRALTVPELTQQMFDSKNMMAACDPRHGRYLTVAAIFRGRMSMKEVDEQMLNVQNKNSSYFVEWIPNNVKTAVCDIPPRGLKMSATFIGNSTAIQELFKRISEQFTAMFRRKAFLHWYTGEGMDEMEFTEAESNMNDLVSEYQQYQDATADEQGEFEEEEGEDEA
Sequence of UniProt Q9UNY4 (Q9UNY4 whole entry, looked up): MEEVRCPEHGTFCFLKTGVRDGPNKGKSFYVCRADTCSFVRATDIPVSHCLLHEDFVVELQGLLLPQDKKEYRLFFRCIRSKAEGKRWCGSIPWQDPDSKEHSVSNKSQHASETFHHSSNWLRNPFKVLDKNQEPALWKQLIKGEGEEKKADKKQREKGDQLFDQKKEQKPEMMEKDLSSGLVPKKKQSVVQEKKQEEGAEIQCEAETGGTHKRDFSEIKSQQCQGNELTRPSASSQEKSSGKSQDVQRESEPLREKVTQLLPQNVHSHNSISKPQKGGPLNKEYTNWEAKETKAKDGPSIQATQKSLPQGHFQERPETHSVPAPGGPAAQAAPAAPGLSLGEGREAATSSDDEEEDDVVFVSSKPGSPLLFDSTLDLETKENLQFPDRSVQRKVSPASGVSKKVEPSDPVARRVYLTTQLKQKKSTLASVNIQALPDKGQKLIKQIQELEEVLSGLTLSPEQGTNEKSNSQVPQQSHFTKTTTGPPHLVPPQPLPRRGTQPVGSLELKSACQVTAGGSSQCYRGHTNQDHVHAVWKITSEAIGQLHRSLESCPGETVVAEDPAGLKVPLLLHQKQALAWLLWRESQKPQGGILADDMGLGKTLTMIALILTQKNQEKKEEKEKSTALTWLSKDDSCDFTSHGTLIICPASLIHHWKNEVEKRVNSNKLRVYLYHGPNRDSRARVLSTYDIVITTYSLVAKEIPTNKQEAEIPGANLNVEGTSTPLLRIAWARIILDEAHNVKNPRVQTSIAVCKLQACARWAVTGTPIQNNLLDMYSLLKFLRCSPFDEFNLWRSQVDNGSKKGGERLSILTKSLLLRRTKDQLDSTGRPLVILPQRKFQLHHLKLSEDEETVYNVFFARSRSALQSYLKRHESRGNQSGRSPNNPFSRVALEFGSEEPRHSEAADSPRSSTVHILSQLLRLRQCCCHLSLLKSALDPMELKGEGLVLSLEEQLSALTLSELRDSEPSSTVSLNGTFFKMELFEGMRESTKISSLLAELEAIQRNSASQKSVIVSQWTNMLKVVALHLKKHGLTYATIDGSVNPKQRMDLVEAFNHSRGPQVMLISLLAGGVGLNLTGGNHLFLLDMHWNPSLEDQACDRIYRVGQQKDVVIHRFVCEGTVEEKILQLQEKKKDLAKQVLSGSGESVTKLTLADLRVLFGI
Sequence of UniProt Q9NYB0 (Q9NYB0 whole entry, looked up): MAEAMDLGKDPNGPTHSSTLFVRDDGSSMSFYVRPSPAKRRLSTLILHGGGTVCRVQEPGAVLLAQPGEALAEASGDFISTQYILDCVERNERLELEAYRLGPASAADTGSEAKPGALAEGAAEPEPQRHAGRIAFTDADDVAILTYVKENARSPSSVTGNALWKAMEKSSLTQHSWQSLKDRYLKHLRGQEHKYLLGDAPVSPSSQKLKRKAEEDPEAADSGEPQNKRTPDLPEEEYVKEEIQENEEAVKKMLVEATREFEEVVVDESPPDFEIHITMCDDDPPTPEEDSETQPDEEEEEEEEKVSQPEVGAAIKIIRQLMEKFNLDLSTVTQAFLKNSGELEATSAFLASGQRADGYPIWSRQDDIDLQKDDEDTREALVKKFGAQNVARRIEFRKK
Sequence of UniProt Q9Y4R8 (Q9Y4R8 whole entry, looked up): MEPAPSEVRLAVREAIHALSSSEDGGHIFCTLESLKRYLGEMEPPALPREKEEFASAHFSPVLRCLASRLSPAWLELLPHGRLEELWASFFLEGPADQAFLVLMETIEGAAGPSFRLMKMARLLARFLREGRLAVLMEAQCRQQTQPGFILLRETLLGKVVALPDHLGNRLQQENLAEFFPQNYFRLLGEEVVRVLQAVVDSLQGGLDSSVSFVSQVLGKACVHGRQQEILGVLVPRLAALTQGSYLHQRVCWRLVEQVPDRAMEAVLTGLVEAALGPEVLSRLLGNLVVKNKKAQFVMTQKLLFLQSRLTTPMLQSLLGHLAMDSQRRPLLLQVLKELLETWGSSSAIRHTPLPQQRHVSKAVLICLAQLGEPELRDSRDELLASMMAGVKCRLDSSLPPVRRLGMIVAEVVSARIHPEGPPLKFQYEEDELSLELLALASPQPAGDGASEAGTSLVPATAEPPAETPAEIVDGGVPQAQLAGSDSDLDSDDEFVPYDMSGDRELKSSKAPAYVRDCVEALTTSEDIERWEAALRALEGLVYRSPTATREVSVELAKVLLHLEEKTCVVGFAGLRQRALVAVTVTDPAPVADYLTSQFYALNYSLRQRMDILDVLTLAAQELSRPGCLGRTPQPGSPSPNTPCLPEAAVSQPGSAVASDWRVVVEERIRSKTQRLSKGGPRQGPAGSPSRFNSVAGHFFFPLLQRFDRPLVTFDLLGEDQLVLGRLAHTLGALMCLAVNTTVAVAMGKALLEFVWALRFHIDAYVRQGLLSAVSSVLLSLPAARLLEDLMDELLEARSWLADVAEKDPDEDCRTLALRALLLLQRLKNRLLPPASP
Sequence of UniProt Q9NZ01 (Q9NZ01 whole entry, looked up): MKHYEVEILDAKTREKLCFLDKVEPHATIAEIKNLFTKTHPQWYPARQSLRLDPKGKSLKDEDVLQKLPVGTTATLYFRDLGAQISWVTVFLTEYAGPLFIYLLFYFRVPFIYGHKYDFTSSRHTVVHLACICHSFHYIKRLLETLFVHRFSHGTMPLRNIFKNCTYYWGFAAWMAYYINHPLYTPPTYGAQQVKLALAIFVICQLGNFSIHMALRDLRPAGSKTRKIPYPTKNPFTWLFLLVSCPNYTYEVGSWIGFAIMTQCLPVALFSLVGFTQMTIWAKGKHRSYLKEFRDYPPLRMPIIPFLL
Sequence of UniProt Q5JUR7 (Q5JUR7 whole entry, looked up): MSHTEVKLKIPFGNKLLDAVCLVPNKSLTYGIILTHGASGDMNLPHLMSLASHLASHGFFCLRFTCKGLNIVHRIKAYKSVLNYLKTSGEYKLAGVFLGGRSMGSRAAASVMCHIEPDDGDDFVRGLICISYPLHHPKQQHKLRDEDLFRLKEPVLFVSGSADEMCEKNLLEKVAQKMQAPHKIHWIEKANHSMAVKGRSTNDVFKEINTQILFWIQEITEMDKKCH
Sequence of UniProt Q9NZI7 (Q9NZI7 whole entry, looked up): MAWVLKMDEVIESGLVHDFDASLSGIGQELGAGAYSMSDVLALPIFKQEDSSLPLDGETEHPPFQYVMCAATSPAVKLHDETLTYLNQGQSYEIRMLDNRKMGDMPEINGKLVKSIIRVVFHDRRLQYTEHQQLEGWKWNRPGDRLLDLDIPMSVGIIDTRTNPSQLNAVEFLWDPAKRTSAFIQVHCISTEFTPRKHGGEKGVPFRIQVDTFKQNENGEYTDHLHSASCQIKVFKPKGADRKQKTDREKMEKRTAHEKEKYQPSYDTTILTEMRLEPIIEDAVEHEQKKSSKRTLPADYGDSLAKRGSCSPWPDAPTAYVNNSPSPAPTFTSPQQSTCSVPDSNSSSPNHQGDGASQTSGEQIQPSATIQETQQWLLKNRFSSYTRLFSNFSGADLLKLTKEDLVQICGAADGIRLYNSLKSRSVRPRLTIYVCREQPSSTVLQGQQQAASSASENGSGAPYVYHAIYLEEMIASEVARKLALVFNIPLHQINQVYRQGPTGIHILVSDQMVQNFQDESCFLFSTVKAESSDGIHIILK
Sequence of UniProt Q5U3C3 (Q5U3C3 whole entry, looked up): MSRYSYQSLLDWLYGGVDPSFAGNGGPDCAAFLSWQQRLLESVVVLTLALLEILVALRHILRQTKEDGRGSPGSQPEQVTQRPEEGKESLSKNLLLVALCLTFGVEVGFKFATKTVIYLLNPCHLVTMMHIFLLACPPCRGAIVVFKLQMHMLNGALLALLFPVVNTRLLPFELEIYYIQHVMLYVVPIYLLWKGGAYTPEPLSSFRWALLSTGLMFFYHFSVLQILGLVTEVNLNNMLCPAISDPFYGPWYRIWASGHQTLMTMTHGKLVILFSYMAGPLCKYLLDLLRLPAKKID
Sequence of UniProt Q9UJT0 (Q9UJT0 whole entry, looked up): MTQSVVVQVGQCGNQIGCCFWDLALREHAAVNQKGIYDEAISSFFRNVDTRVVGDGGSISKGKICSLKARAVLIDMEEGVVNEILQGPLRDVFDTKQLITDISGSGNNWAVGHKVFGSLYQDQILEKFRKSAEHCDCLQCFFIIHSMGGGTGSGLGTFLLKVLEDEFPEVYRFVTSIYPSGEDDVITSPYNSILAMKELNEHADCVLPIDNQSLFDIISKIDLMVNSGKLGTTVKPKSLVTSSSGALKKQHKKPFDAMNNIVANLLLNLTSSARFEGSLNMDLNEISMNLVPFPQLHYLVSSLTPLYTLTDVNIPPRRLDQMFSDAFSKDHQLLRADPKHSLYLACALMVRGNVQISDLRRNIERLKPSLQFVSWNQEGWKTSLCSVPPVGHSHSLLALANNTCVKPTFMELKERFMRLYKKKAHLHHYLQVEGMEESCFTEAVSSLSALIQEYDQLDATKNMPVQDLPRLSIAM
Sequence of UniProt P62256 (P62256 whole entry, looked up): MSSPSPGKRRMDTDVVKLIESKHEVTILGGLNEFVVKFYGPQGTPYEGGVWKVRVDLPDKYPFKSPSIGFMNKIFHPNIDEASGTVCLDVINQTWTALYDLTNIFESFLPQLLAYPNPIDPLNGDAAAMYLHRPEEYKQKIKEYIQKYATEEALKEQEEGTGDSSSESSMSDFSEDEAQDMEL

Target	log2 fold change
TRNAU1AP (UniProt Q9NX07)	-0.048
TERF2IP (UniProt Q9NYB0)	0.116
TFIP11 (UniProt Q9UBB9)	0.044
TBC1D8B (UniProt Q0IIM8)	-0.101
UBE2H (UniProt P62256)	0.095
TELO2 (UniProt Q9Y4R8)	0.025
TMEM263 (UniProt Q8WUH6)	-0.073
TTLL12 (UniProt Q14166)	0.033
TUBB2A (UniProt Q13885)	-0.015
TTF2 (UniProt Q9UNY4)	0.003
UBAP2L isoform 5 (UniProt Q14157)	-0.004
TUBA4A (UniProt P68366)	0.019
TEX30 (UniProt Q5JUR7)	-0.038
TECR (UniProt Q9NZ01)	0.046
TUBGCP3 (UniProt Q96CW5)	0.037
TMPO (UniProt P42166)	0.059
TIMELESS (UniProt Q9UNS1)	0.02
TPM3 (UniProt P06753)	0.057

Target	log2 fold change
TMEM164 (UniProt Q5U3C3)	-0.543
TXNIP (UniProt Q9H3M7)	0.087
TUBE1 (UniProt Q9UJT0)	0.107
TDRKH (UniProt Q9Y2W6)	-0.053
TPM1 isoform 4 (UniProt P09493)	0.056
UBXN6 (UniProt Q9BZV1)	0.031
TRAPPC10 (UniProt P48553)	-0.012
TMEM199 (UniProt Q8N511)	-0.029
TUBA1B (UniProt P68363)	-0.03
UBP1 (UniProt Q9NZI7)	0.056
TOR3A (UniProt Q9H497)	-0.008
TBC1D23 (UniProt Q9NUY8)	-0.024
TRIM33 (UniProt H0Y612)	0.098
TFCP2 (UniProt Q12800)	-0.103
TNPO3 (UniProt Q9Y5L0)	-0.029
TUBGCP2 isoform 4 (UniProt Q9BSJ2)	0.097
TTC5 (UniProt Q8N0Z6)	0.002
